Measurements from PubChem BioAssay AID1851 (National Center for Advancing Translational Sciences (NCATS), 2009).
Values joined by “and” are separate entries in the source; they are usually repeats but may differ in a detail not shown here. Equal values may be shown once. The campaign covered roughly 16,000 compounds. About 2,600 (16%) were called active. Another 20% or so got no clear call; they are omitted. Calls come from the whole dose curve; as a rule, active = well fitted curve in the direction sought with a large enough effect; inconclusive = small, poorly fitted or top-dose-only effect, or effect the other way; inactive = no such curve, though single readings can be large or run the other way. These entries were drawn from the full list.

molecular target: Cytochrome P450 2D6 (Homo sapiens) (UniProt P10635); test: Cytochrome panel assay with activity outcomes; conditions: recombinant CYP, pro-luciferin dealkylation, luminescence, p450-cyp2d6; series mostly up to 57.1 µM
% is set by controls: 0 for no effect and ±100 for the full control effect.

Chain of Cytochrome P450 2D6 (Homo sapiens) (P10635 whole entry, looked up): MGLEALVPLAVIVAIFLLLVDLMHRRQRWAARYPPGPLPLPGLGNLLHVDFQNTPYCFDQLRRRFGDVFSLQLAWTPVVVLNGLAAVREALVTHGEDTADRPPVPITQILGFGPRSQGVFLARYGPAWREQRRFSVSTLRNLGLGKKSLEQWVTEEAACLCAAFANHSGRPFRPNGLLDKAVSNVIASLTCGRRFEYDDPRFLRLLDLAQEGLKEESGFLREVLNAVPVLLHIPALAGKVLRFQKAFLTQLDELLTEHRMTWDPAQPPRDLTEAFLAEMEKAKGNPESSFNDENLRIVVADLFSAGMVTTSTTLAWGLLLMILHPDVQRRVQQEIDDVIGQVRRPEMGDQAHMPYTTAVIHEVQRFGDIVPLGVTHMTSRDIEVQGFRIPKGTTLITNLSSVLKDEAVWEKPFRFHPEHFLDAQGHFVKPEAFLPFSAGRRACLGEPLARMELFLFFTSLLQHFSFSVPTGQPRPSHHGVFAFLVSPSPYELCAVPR

Row | Structure (SMILES) | AC50 | activity, negative = inhibition
1 | O=C(CCc1nc(-c2ccccc2)c(-c2ccccc2)o1)OCc1ccc(Cl)cc1 | inactive | –
2 | Cc1nc2c(O)cccc2c(=O)[nH]1 | 12.6 µM (active) | –
3 | CCSc1nc2ccccc2n1C(=O)/C=C\c1ccc(OC)c(OC)c1 | inactive | –
4 | Cc1cc(NC(=O)CSc2n[nH]c(-c3cccs3)n2)no1 | inactive | –
5 | Nc1nc(Sc2ccc([N+](=O)[O-])c3nonc23)c2[nH]cnc2n1 | – | 3.81% [at 11.4 µM] (inactive)
6 | Cc1ccc(S(=O)(=O)N2CCC(C(=O)NCCCOC(C)C)CC2)cc1 | inactive | –
7 | COc1cccc(Cn2c(=O)c(-c3ccc(Cl)cc3)nc3cnc(OC)nc32)c1 | inactive | –
8 | COc1ccc(/C(O)=C2/C(=O)C(=O)N(CCN3CCOCC3)C2c2ccc(C)cc2)cc1 (stereo not drawn) | inactive | –
9 | Cn1c(SCC(=O)c2ccc3c(c2)Cc2ccccc2-3)nnc1-c1ccccc1 | inactive | –
10 | CC(N)=NCCCC[C@H](N)C(=O)O | inactive | –
11 | O=C(O)[C@@H](O)[C@@H](O)[C@@H](O)[C@@H](O)c1nc2ccccc2s1 | – | -1.94% [at 11.4 µM] (inactive)
12 | O=S(=O)(O)c1ccc(N=Nc2ccc3c(S(=O)(=O)O)cccc3c2O)c2ccccc12 | – | -18.7% [at 11.4 µM] (inactive)
13 | O=C(Nc1cccc(F)c1)N1CCC2(CC1)CCN(C(=O)c1csnn1)CC2 | inactive | –
14 | CC(C)(C)c1cc2c(O)c(c1)Cc1cc(C(C)(C)C)cc(c1O)Cc1cc(C(C)(C)C)cc(c1O)Cc1cc(C(C)(C)C)cc(c1O)Cc1cc(C(C)(C)C)cc(c1O)Cc1cc(C(C)(C)C)cc(c1O)Cc1cc(C(C)(C)C)cc(c1O)Cc1cc(C(C)(C)C)cc(c1O)C2 | – | 12.2% [at 11.4 µM] (inactive)
15 | O=C(O)c1sc2cc(C(F)(F)F)cnc2c1-c1ccccc1 | inactive | –
16 | CCCCCOc1ccc(C(=O)NCC2(c3ccccc3)CCOCC2)cc1 | 17.8 µM (active) | –
17 | Cn1c(CNS(=O)(=O)c2ccc(Cl)cc2)n[nH]c1=S | inactive | –
18 | CCOc1ccc2ccccc2c1C(=O)N[C@@H]1C(=O)N2[C@@H]1SC(C)(C)[C@@H]2C(=O)O | inactive | –
19 | CN(C)CCn1nnnc1SCC1=C(C(=O)O)N2C(=O)[C@@H](NC(=O)Cc3csc(N)n3)[C@@H]2SC1 | inactive | –
20 | CCCCN(C)CCCNC(=O)c1ccc(N2CCCC2=O)cc1 | inactive | –
21 | CO[C@H]1COC(=O)C/C=C\[C@@H](C)COC(=O)[C@@H](CCSC)NC(=O)C/C=C\[C@@H]1C | – | 14% [at 11.4 µM] (inactive) and 6.2% [at 11.4 µM] (inactive)
22 | CC(C)C[C@H](NC(=O)N1CCCCCC1)C(=O)N[C@H](Cc1cn(C)c2ccccc12)C(=O)N[C@H](Cc1ccccn1)C(=O)O | inactive | –
23 | O=c1[nH][nH]c(C(F)(F)F)c1C=Nc1ccccc1Cl | inactive | –
24 | COc1cc2c(cc1OC)C(C(=O)Nc1ccccn1)C(c1cccnc1)N(C)C2=O (stereo not drawn) | inactive | –
25 | O=C(c1ccco1)N1CCC2(CC1)CCN(c1ccc(-c3ccccc3)cc1)CC2 | inactive | –
26 | C=CCNc1sc(C(=O)c2ccccc2)c(N)c1C#N | inactive | –

Row | Structure (SMILES) | AC50 | activity, negative = inhibition
27 | CC(C)(C)NC(=O)COC(=O)c1cncc(Br)c1 | inactive | –
28 | Cc1nn2c3c(cnc2c1-c1ccccc1)C(=O)CC(c1ccccc1)C3 (stereo not drawn) | inactive | –
29 | C[N+]1(CCCC[N+]2(C)CCCCCCC2)CCCCCCC1 | – | -7.84% [at 11.4 µM] (inactive)
30 | CNC(=O)/C(C#N)=c1\s/c(=C/C(=O)OC)c(=O)n1-c1ccccc1 | inactive | –
31 | COc1ccc(Nc2nc(N3CCCCC3)c3ccccc3n2)cc1 | 1.58 µM (active) | –
32 | Cc1cc2cc3c(C)cc(=O)oc3c(C)c2o1 | inactive | –
33 | O=C(Oc1ccccc1)N1CCC2(CC1)CCN(c1cccc(-c3ccccc3)c1)CC2 | inactive | –
34 | CS(=O)(=O)N1CCC2(CCN(C(=O)Nc3cccc(C#N)c3)CC2)CC1 | inactive | –
35 | CCn1cc(C(=O)NCC(=O)OC)c2cc(OC)c(OC)cc2c1=O | inactive | –
36 | COC(=O)N1CCC2(CC1)CCN(c1ccncc1)CC2 | inactive | –
37 | O=C(O/N=C\c1ccc(N2CCCCC2)c([N+](=O)[O-])c1)c1c(F)cccc1F | inactive | –
38 | C[C@@H](C(=O)NCCF)[C@H]1C[C@]1(C)[C@H](NC(=O)OCc1ccccc1)c1ccccc1 | 6.31 µM (active) | –
39 | CCOC(=O)Cn1c(-c2ccccc2)nc2ccccc2c1=O | inactive | –
40 | CCCn1c(=O)c2[nH]c(-c3ccc(OCC(=O)NCCN)cc3)nc2n(CCC)c1=O | inactive | –
41 | NCCSSCCN | inactive | –
42 | Cc1ccc(NC(=O)Cn2nc([N+](=O)[O-])c(Br)c2C)cc1C | inactive | –
43 | Cc1nc(N=Nc2cc(S(=O)(=O)O)ccc2S(=O)(=O)O)c(COP(=O)(O)O)c(C=O)c1O | inactive | –
44 | Oc1ccccc1CNn1cnnc1 | inactive | –
45 | COCCCNC(=O)C1CC(=O)N(CCc2ccc(OC)c(OC)c2)C1 (stereo not drawn) | inactive | –
46 | COCCn1c(=O)c(-c2cn(C)c3ccccc23)nc2cnc(Oc3cccc(Cl)c3)nc21 | inactive | –
47 | CO[C@@H]1/C=C\CC(=O)N[C@@H](C)C(=O)OC[C@H](NS(=O)(=O)c2ccc(C)cc2)[C@H](C)/C=C\CC(=O)OC[C@H]1C | – | -18.7% [at 11.4 µM] (inactive)
48 | CCOC(=O)N1CCN(S(=O)(=O)Cc2ccccc2)CC1 | inactive | –
49 | Cc1n[nH]c(=S)n1/N=C/c1ccccc1OCc1ccc(Cl)cc1 | inactive | –
50 | CSc1nc2c(c(C(F)(F)F)n1)CC(C)CC2 (stereo not drawn) | inactive | –
51 | CC(C)c1nnc(NC(=O)CCC(=O)N2CCN(c3ccccn3)CC2)s1 | inactive | –
52 | COc1ccccc1N(CC(=O)NCC1CCCO1)C(=O)CNS(=O)(=O)c1ccc(C)cc1 (stereo not drawn) | inactive | –

Row | Structure (SMILES) | AC50 | activity, negative = inhibition
53 | C[n+]1cn(CC(O)COCc2ccccc2)c2ccccc21 (stereo not drawn) | 1.12 µM (active) | –
54 | COC(=O)[C@H](C)[C@H]1C[C@]1(C)[C@H](NC(=O)OCc1ccccc1)c1ccccc1 | inactive | –
55 | COc1ccc(N2C(=O)c3ccccc3NC2c2ccc(OC)c(CSc3ccccn3)c2)cc1 (stereo not drawn) | inactive | –
56 | CNCCCC1c2ccccc2C=Cc2ccccc21 | 15.8 µM (active) and 3.98 µM (active) | –
57 | CC(C)CN1CCCC2(CCN(C(=O)c3cccn3C)CC2)C1 | inactive | –
58 | CCC/C=C(\CCC)C(NS(=O)(=O)c1ccc(Cl)cc1)c1ccccc1 (stereo not drawn) | 20 µM (active) | –
59 | CN(Cc1ccco1)c1ncnc2ccc(-c3ccccc3C#N)cc12 | 15.8 µM (active) | –
60 | CCOC(=O)c1cc2c(C(F)(F)F)cc(-c3ccccc3)nc2o1 | inactive | –
61 | CC(C)(C)c1nc(SCC(=O)Nc2ccc3c(c2)OCCO3)c2ccccc2n1 | inactive | –
62 | CNc1ccnc(-c2ccccc2OC)n1 | 5.01 µM (active) | –
63 | O=C(O)CSc1sc(=S)sc1SCC(=O)O | inactive | –
64 | Cc1ccc(S(=O)(=O)N[C@H](CN)C(=O)O)cc1 | – | 3.02% [at 11.4 µM] (inactive)
65 | COc1cccc(=O)c2c(C)n(-c3cc(C)cc(C)c3)c(C)c12 | inactive | –
66 | CCN(CC)C(=O)N1CCN(C)CC1 | inactive | –
67 | CCOc1cc(NC(=S)Nc2cccc(C)c2)c(OCC)cc1NC(=O)CC(C)C | inactive | –
68 | O=C(c1cn(-c2ccccc2)nc1-c1cccs1)N1CCOCC1 | inactive | –
69 | c1ccc(CCNc2nnnn2-c2ccccc2)cc1 | inactive | –
70 | O=c1c(-c2ccc(F)cc2)nc2cnc(N3CCOCC3)nc2n1C1CC1 | inactive | –
71 | CC(C)CO/N=C1/[C@H]2O[C@@H]2[C@@H](O)[C@H]2[C@H]1CCn1c(=O)n(C)c(=O)n12 | – | 1.5% [at 11.4 µM] (inactive)
72 | Cc1nc2cnc(Oc3cccc(Cl)c3)nc2n(C2CC2)c1=O | inactive | –
73 | Fc1ccc(Nc2nc(-c3ccoc3)nc3ccccc23)cc1 | inactive | –
74 | CCC(C)NC(=O)c1cnn2c(C)c3c(nc12)CCCC3 (stereo not drawn) | inactive | –
75 | COCOc1cc(OC)ccc1C(=O)/C=C\c1ccc2c(c1)OCO2 | 3.98 µM (active) | –
76 | CCCC/C=C/C(NC(=O)c1ccccc1)c1ccccc1 (stereo not drawn) | inactive | –
77 | CCOC(=O)C1=C(C)NC(=O)N[C@@H]1c1coc2cc(C)cc(C)c2c1=O | – | 0.866% [at 11.4 µM] (inactive)
78 | Cc1ccc2nc(-c3ccccc3)cc(C(=O)NCCCn3ccnc3)c2c1 | 5.01 µM (active) | –

Row | Structure (SMILES) | AC50 | activity, negative = inhibition
79 | OC[C@@H]1O[C@@H](n2cnc3c(NC4CCCC4)ncnc32)[C@H](O)[C@H]1O | inactive | –
80 | CCOC(=O)CN(C(=O)CCC(=O)Nc1cc(C)on1)C(C(=O)NC1CCCC1)c1cccnc1 (stereo not drawn) | inactive | –
81 | CCSc1c(C(=O)NC)ccc2c1C(=O)c1ccccc1C2=O | inactive | –
82 | c1ccc(Nc2ncnc3ccc(-c4ccc5c(c4)OCO5)cc23)cc1 | 0.126 µM (active) | –
83 | CCOC(=O)Oc1c(OC)cc(C(=O)O[C@H]2C[C@H]3CN4CCc5c([nH]c6cc(OC)ccc56)[C@@H]4C[C@H]3[C@@H](C(=O)OC)[C@@H]2OC)cc1OC | – | -7.6% [at 25.6 µM] (inactive)
84 | CCn1cc(C(=O)N/N=C(/C)c2ccc(F)cc2)c(=O)c2cc(F)c(N3CCCC3)cc21 | inactive | –
85 | c1ccc(CSc2nnc(-c3sccc3-n3cccc3)o2)cc1 | 14.1 µM (active) | –
86 | CC(C)=C1C(=O)C(c2ccccc2)=C2CN3C(=O)N(CCc4ccccc4)C(=O)[C@]3(Cc3ccccc3)[C@H]21 | inactive | –
87 | CC1=NN(c2ccccc2)C(=O)/C1=C\N1CC(C)OC(C)C1 (stereo not drawn) | inactive | –
88 | CNc1ccnc(-c2ccccc2C(F)(F)F)n1 | inactive | –
89 | CON1C(=O)C(=O)N(OC)C2CCCCC21 (stereo not drawn) | inactive | –
90 | CNc1nc(-c2cccc(C#N)c2)nc2ccccc12 | inactive | –
91 | CN1C2C=C(N(CCc3c[nH]c4ccccc34)C(=O)c3ccc(Cl)cc3)CC1CC2 (stereo not drawn) | 0.398 µM (active) | –
92 | COc1cccc(/C=N\NC(=O)c2cc(OCC(F)(F)F)ccc2OCC(F)(F)F)c1 | inactive | –
93 | Cc1noc(C)c1-c1nccc(Nc2ccc(F)cc2)n1 | inactive | –
94 | NS(=O)(=O)c1cc2c(cc1C(F)(F)F)N[C@H](Cc1ccccc1)NS2(=O)=O | inactive | –
95 | C[C@@H]1CCCN(CP(=O)(c2ccccc2)c2ccccc2)C1 | – | 6.3% [at 11.4 µM] (inactive)
96 | C=CCn1c(NCc2ccccc2)nc2ccccc21 | 0.398 µM (active) | –
97 | CS(=O)(=O)c1ccccc1-c1nc(-c2cc(C(F)(F)F)cc(C(F)(F)F)c2)no1 | inactive | –
98 | O=C(OCc1ccc(Cl)cc1Cl)c1cccnc1Cl | 15.8 µM (active) | –
99 | O=C(c1ccncc1)N1CCC2(CC1)CN(c1ccccc1)C2 | 7.94 µM (active) | –
100 | Cc1ccc(Cl)cc1N1CCN(S(=O)(=O)c2ccc3c(c2)OCCO3)CC1 | inactive | –
101 | O=C(Cc1ccc(Cl)cc1)NNC(=O)Nc1cccc2ccccc12 | inactive | –
102 | N/C(=N\O)C1COc2ccccc2O1 (stereo not drawn) | inactive | –
103 | Cc1nc(CN2CCCCC2)c(O)c(=O)[nH]1 | – | -19.7% [at 11.4 µM] (inactive)
